High-throughput results from PubChem BioAssay.
Compounds with a hit are over-represented: about 1.5% of the library has one in this group of screens.
NOD2 RIPK2 PPI: inhibitors of human NOD2-RIPK2 interaction | AID 624267 | inhibition, % at 4.98 µM | 360,000 compounds, 0.38% hits | CHO BLA complementation NOD2-RIPK2, CCF4 ratio | O43353; in the data active means inhibition above about 21%;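 further: 0% = vehicle only and 100% = reference blocker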
Target sequence (O43353 whole entry, looked up): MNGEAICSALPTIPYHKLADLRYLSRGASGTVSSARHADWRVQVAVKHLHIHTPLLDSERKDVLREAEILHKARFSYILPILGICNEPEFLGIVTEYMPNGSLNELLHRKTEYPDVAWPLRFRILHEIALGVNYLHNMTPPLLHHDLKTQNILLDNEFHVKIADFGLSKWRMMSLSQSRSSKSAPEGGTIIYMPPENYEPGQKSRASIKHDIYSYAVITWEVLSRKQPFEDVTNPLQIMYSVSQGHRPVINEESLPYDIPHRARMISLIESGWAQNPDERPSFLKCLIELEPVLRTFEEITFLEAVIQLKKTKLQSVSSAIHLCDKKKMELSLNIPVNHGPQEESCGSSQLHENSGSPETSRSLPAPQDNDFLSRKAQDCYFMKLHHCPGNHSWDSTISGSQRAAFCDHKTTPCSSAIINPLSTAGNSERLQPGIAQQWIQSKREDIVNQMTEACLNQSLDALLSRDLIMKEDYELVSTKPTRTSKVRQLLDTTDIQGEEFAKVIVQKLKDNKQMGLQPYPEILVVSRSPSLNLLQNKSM
TLR9-MyD88 block: blocks human TLR9 binding to MyD88. inhibition, % at 4.98 µM. 340,000 compounds, 0.21% hits. AID 504734. CHO BLA complementation TLR9-MyD88, CCF4 FRET ratio;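 active means inhibition above the mean over all tested compounds plus 3 SD, cut at about 21% in these data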;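 further: 0% = DMSO only wells and 100% = clavulanate BLA inhibitor control wells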
TLR4-MyD88 BLA: TLR4-MyD88 interaction inhibition in cells. O00206+Q99836. HeLa CL3-4 TLR4/MyD88 BLA complementation, FRET ratio. inhibition, % at 8.4 µM. 200,000 compounds, 0.18% hits. AID 861; in the data active means inhibition above about 25%;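 further: 0% = vehicle and 100% = reference inhibitor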
Myeloid diff MLP: myeloid differentiation induction; ER-HoxA9 myeloid progenitors, lysozyme-GFP differentiation, flow cytometry; calls only at 10 µM; 360,000 compounds, 1% hits;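 active means normalized GFP-positive differentiation at or above the plate's own cutoff, the solvent-only control mean plus 3 SD; inconclusive means no clear call, values can overlap the other calls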;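 further: cells exposed to compound for four days before flow analysis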
NOD2-RIPK2 conf: NOD2-RIPK2 interaction inhibition confirmed | CHO cells, NOD2-RIPK2 BLA complementation, CCF4 FRET | inhibition, % at 4.98 µM | 1,200 compounds, 70% hits | shares compounds with NOD2 RIPK2 PPI;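 active means mean inhibition across replicates above a set limit taken from the earlier primary screen, cut at about 21% in these data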;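 further: 0% = DMSO-only wells and the high end = clavulanate BLA-blocked wells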
BLA counter: NOD2-RIPK2 counterscreen BLA reporter activity. shares compounds with NOD2 RIPK2 PPI. CHO BLA reporter, CCF4 FRET ratio. inhibition, % at 4.98 µM. 1,200 compounds, 57% hits. AID 624371;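 active means mean inhibition above the low-control mean inhibition plus three low-control SD, cut at about 11% in these data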;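 further: 0% = DMSO only wells and 100% = clavulanate high control wells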
* marks the source's active call; other numbers are inactive results; i = inactive; ? = inconclusive; . = no result given; + = active, no number.

SMILES	NOD2 RIPK2 PPI	TLR9-MyD88 block	TLR4-MyD88 BLA	Myeloid diff MLP	NOD2-RIPK2 conf	BLA counter
NC(=O)CCC(NS(=O)(=O)c1ccc(Cl)cc1)C(=O)NCc1ccc(Cl)cc1 (stereo not given)	7.7	-0.8	2.9	i	.	.
O=C(CN(c1cccc(C(F)(F)F)c1)S(=O)(=O)c1ccc(Cl)c([N+](=O)[O-])c1)NCc1ccc(F)cc1	23.3*	5.9	6.8	?	28.9*	-1.5
CN1C(=O)C(N=Nc2ccc([N+](=O)[O-])cc2)SC1=S (stereo not given)	-1.2	2.4	.	i	.	.
O=c1[nH]c2cc3c(cc2cc1CN(CCCO)Cc1nnnn1Cc1ccc(F)cc1)OCO3	26.1*	8.4	2.8	i	-3.2	2.4
Cc1ccc2nc(C(C)(C)C)c(Cc3cccc(F)c3)n2c1	-2.9	.	.	i	.	.
Cc1ccccc1Nc1nc(N)[nH]c(=O)c1N=O	-6.2	.	.	i	.	.
CCCC(/C=C/c1ccc(OC(C)=O)cc1)=C1/c2ccccc2C(=O)N1c1ccccc1	25.2*	12.8	.	i	20.2	28.1*
COCCCNc1c2c3c(cccc3[nH]c1=O)C(=O)c1ccccc1-2	32.3*	15.3	16.5	+	37.4*	41.1*
Cc1ccsc1C(=O)N1CCC1(C)C(=O)NCCC#N (stereo not given)	-2.6	.	.	i	.	.
Cc1cc(C)c2c(N)c(C(=O)c3ccccc3)sc2n1	3.2	.	.	i	.	.
O=C(NC1CCCCC1)C(C1CC1)n1c(=O)c(-c2cc3ccccc3[nH]2)nc2ccccc21 (stereo not given)	44.0*	.	.	i	38.3*	63.7*
Cc1ccc([N+](=O)[O-])c(NC(=O)COC(=O)CCNS(=O)(=O)c2cccs2)c1C	8.3	0.1	.	i	.	.
O=C(Cn1ncc(Cl)c(Cl)c1=O)N1CCN(S(=O)(=O)c2ccc3ccccc3c2)CC1	49.9*	11.3	18.8	?	67.7*	14.7*
Cc1csc(SCc2nnc(-c3ccc(Cl)cc3)o2)n1	-7.0	-3.9	6.1	i	.	.
COC(=O)c1cccc(N2CCCC2=O)c1	7.5	8.2	.	i	.	.
OCCCC1CCCN(Cc2cn[nH]c2-c2ccc(F)cc2F)C1 (stereo not given)	22.4*	-0.9	-12.0	i	2.3	-4.0
COc1cc(S(=O)(=O)n2ccc(C)n2)ccc1Cl	-5.3	-7.0	.	i	.	.
COc1cccc(CNC(=O)[C@@H]2CCCN2C(=O)[C@H]2CCCCN2C(=O)OC(C)(C)C)c1	-7.0	.	.	i	.	.
COC(=O)c1ccc(NC(=O)c2ccc(NS(=O)(=O)c3cccc4cccnc34)cc2)cc1	-6.2	-5.3	.	i	.	.
CC(=O)Nc1cc(-c2cccc(C(=O)NCCN(C)C)c2)cn2c(-c3ccccc3)cnc12	-2.0	.	.	i	.	.
Cc1ccc(-c2cc(C(F)F)nc(S(C)(=O)=O)n2)cc1	23.0*	14.7	4.5	i	18.4	-1.7
CN[C@H]1C[C@H]2c3[nH]c4ccc(-c5ccc(OC)cc5)cc4c3CCN2C(=O)[C@H]1[C@H](C)O	-1.4	-3.9	.	?	.	.
COC(=O)[C@@]12C[C@@H](CC(=O)NCCCCc3ccccc3)C(=O)N(Cc3cccc4ccccc34)C1=CCC(C)(C)C2	-3.3	.	.	i	.	.
Cc1cccc(C)c1NC(=O)C(c1ccc(C(F)(F)F)cc1)n1c(=O)c(-c2cc3ccccc3[nH]2)nc2ccccc21 (stereo not given)	47.3*	.	.	i	45.0*	69.3*
Cc1cccc(Cn2cc(/C=C/[N+](=O)[O-])c3ccccc32)c1	10.3	4.6	13.5	?	.	.
SMILES	NOD2 RIPK2 PPI	TLR9-MyD88 block	TLR4-MyD88 BLA	Myeloid diff MLP	NOD2-RIPK2 conf	BLA counter
Cc1c(C(=O)OCC(=O)c2ccc3c(c2)OCCO3)oc2ccccc12	25.8*	-0.1	-0.2	i	-3.3	-2.7
O=C(CSc1ccccn1)Nc1nonc1[N+](=O)[O-]	31.4*	15.0	.	?	13.3	4.9
CC1=CC(=O)C(C(C)C)=C/C1=N/OS(=O)(=O)c1ccccc1	58.9*	6.3	.	.	36.5*	0.4
O=S1(=O)CC(N2CC=CC2)CN1Cc1cn(Cc2ccc(Cl)cc2)nn1 (stereo not given)	-0.7	.	.	i	.	.
CCCCn1c(=O)[nH]c(=O)c2c1nc(Cn1ncc(Cl)c(Cl)c1=O)n2CCC	40.4*	16.1	.	?	55.4*	12.6*
CC1C=CC(C)C(C(=O)c2ccccc2)C1C(=O)c1ccccc1 (stereo not given)	29.6*	3.3	.	i	-7.2	0.3
